Several values for one entry are separate records, joined by “and”; a condition that tells them apart may be missing. Equal entries are not always repeated. Where a structure was tested more than once in an assay, its records may differ in their call. Activity calls are given as the source filed them. The calls were made as follows: active = hit-call score of the fitted dose curve at least 0.9, where 1 is the maximum; inactive = score below 0.9.
read-out: Monocyte Chemoattractant Protein-1 (MCP1), CCL2 (gene 6347); experiment: BSK_hDFCGF_MCP1: BioMAP Diversity Plus: hDFCGF Assay for Monocyte Chemoattractant Protein-1 (MCP1) Biomarker Activity (AID 2284285); settings: primary human foreskin fibroblasts
How it was run: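 Human foreskin fibroblasts (hDFCGF system) were exposed to compound and secreted MCP-1 was measured by ELISA after 24 hours. Activity was fitted relative to DMSO. Cytotoxicity was checked by SRB total-protein staining in parallel cultures.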

**Q.** With `FC(F)(F)C(F)(F)C(F)(F)C(F)(F)C(F)(F)C(F)(F)CCS` as the compound, how does the outcome read?
**A.** inactive

**Q.** How did the outcome turn out when `C=C(C)C(=O)OCC(F)(F)C(F)(F)C(F)(F)C(F)(F)C(F)(F)C(F)(F)C(F)(F)F` was run?
**A.** inactive

**Q.** Which outcome does the source give for `FC(F)(F)C(F)(F)C(F)(F)C(F)(F)CCI` here?
**A.** inactive

**Q.** How did the outcome turn out when `O=C(O)C(F)(F)C(F)(F)C(F)(F)F` was run?
**A.** inactive

**Q.** `FC(F)(F)C(F)(F)C(F)(F)N(C(F)(F)C(F)(F)C(F)(F)F)C(F)(F)C(F)(F)C(F)(F)F` was tested. Which outcome did it give?
**A.** inactive

**Q.** For `O=C(O)C(F)(F)C(F)(F)F`, which outcome is on record?
**A.** inactive

**Q.** With `FC(F)(I)C(F)(F)C(F)(F)C(F)(F)I` as the compound, how does the AC50 read?
**A.** 52.1 µM (active) and 46.6 µM (active) and 47 µM (active)

**Q.** How did the outcome turn out when `OCC(F)(F)C(F)(F)C(F)(F)F` was run?
**A.** inactive

**Q.** For `FC(F)(F)C(F)(F)C(F)(F)C(F)(F)C(F)(F)C(F)(F)C(F)(F)Br`, which outcome is on record?
**A.** inactive

**Q.** Which AC50 does the source give for `OCCCC(F)(F)C(F)(F)C(F)(F)C(F)(F)C(F)(F)C(F)(F)C(F)(F)F` here?
**A.** 16.1 µM (active) and 17.6 µM (active)

**Q.** With `O=S(=O)(OCC(F)F)C(F)(F)F` as the compound, how does the outcome read?
**A.** inactive

**Q.** How did the outcome turn out when `O=S(=O)(O)C(F)(F)C(F)(F)C(F)(F)C(F)(F)C(F)(F)C(F)(F)C(F)(F)F` was run?
**A.** inactive

**Q.** How did the AC50 turn out when `C=CC(=O)OCC(F)(F)C(F)(F)C(F)(F)C(F)(F)COC(=O)C=C` was run?
**A.** 7.35 µM (active) and 7.89 µM (active)

**Q.** With `C=C(C)C(=O)OCC(F)(F)C(F)(F)C(F)(F)F` as the compound, how does the outcome read?
**A.** inactive

**Q.** With `FC(F)(F)C(F)(F)CNCC(F)(F)C(F)(F)F` as the compound, how does the outcome read?
**A.** inactive

**Q.** With `CC(C)(C)C(=O)CC(=O)C(F)(F)C(F)(F)C(F)(F)F` as the compound, how does the outcome read?
**A.** inactive

**Q.** `O=C(O)C(F)(F)C(F)(F)C(F)(F)C(F)(F)C(F)(F)C(F)(F)C(F)(F)C(F)(F)Cl` was tested. Which AC50 did it give?
**A.** 44.4 µM (active) and 47 µM (active)

**Q.** Which outcome does the source give for `OCC(F)(F)C(F)(F)C(F)(F)C(F)(F)C(F)(F)C(F)F` here?
**A.** inactive

read-out: Vascular cell adhesion molecule 1 (VCAM1), VCAM1 (gene 7412); experiment: BSK_IMphg_VCAM1: BioMAP Diversity Plus: IMphg Assay for Vascular cell adhesion molecule 1 (VCAM1) Biomarker Activity (AID 2284286); settings: primary human endothelial cells with macrophages
How it was run: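 Human venular endothelial cells co-cultured with macrophages; VCAM-1 quantified by ELISA 24 h after dosing, fitted in the positive direction against DMSO. Cytotoxicity was checked in parallel cultures by SRB total-protein staining (0.1% SRB after 10% TCA fixation, 560 nm).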

**Q.** For `O=C(O)C(F)(OC(F)(F)C(F)(OC(F)(F)C(F)(OC(F)(F)C(F)(F)C(F)(F)F)C(F)(F)F)C(F)(F)F)C(F)(F)F` (stereo not given), which outcome is on record?
**A.** inactive

**Q.** For `FC(F)(F)C(F)(F)C(F)(F)C(F)(F)C(F)(F)C(F)(F)CCS`, which outcome is on record?
**A.** inactive

**Q.** `C=C(C)C(=O)OCC(F)(F)C(F)(F)C(F)(F)C(F)(F)C(F)(F)C(F)(F)C(F)(F)F` was tested. Which outcome did it give?
**A.** inactive

**Q.** How did the outcome turn out when `FC(F)(F)C(F)(F)C(F)(F)C(F)(F)CCI` was run?
**A.** inactive

**Q.** With `O=C(O)C(F)(F)C(F)(F)C(F)(F)F` as the compound, how does the outcome read?
**A.** inactive

**Q.** How did the AC50 turn out when `N=C(N)C(F)(F)C(F)(F)C(F)(F)C(F)(F)C(F)(F)C(F)(F)C(F)(F)F` was run?
**A.** 41.4 µM (active)

**Q.** What about the outcome of the same compound?
**A.** inactive

**Q.** Which outcome does the source give for `O=C(O)C(F)(OC(F)(F)C(F)(OC(F)(F)C(F)(F)C(F)(F)F)C(F)(F)F)C(F)(F)F` (stereo not given) here?
**A.** inactive

**Q.** With `O=C(O)C(F)(F)C(F)(F)C(F)(F)C(F)(F)C(F)(F)C(F)(F)C(F)(F)C(F)(F)C(F)(F)C(F)(F)C(F)(F)C(F)(F)C(F)(F)F` as the compound, how does the outcome read?
**A.** inactive

**Q.** How did the outcome turn out when `FC(F)(F)C(F)(F)C(F)(F)N(C(F)(F)C(F)(F)C(F)(F)F)C(F)(F)C(F)(F)C(F)(F)F` was run?
**A.** inactive

**Q.** For `O=C(O)C=C(C(F)(F)F)C(F)(F)F`, which AC50 is on record?
**A.** 30 µM (active)

**Q.** And the outcome?
**A.** inactive

**Q.** With `O=C(O)C(F)(F)C(F)(F)F` as the compound, how does the outcome read?
**A.** inactive

**Q.** Which AC50 does the source give for `FC(F)(I)C(F)(F)C(F)(F)C(F)(F)I` here?
**A.** 54 µM (active)

**Q.** What about the outcome of the same compound?
**A.** inactive

**Q.** How did the outcome turn out when `OCC(F)(F)C(F)(F)C(F)(F)F` was run?
**A.** inactive

**Q.** Which outcome does the source give for `FC(F)(F)C(F)(F)C(F)(F)C(F)(F)C(F)(F)C(F)(F)C(F)(F)Br` here?
**A.** inactive

**Q.** With `OCC(F)(F)C(F)(F)C(F)(F)C(F)F` as the compound, how does the outcome read?
**A.** inactive

**Q.** Which results are given for `OCCCC(F)(F)C(F)(F)C(F)(F)C(F)(F)C(F)(F)C(F)(F)C(F)(F)F`?
**A.** AC50: 54.6 µM (active); outcome: inactive

**Q.** Which outcome does the source give for `O=S(=O)(OCC(F)F)C(F)(F)F` here?
**A.** inactive

**Q.** Which outcome does the source give for `O=S(=O)(O)C(F)(F)C(F)(F)C(F)(F)C(F)(F)C(F)(F)C(F)(F)C(F)(F)F` here?
**A.** inactive

**Q.** Which outcome does the source give for `OCC(F)(F)C(F)(F)C(F)(F)C(F)(F)C(F)(F)C(F)(F)F` here?
**A.** inactive

**Q.** For `C=CC(=O)OCC(F)(F)C(F)(F)C(F)(F)C(F)(F)COC(=O)C=C`, which AC50 is on record?
**A.** 30.4 µM (active) and 23.4 µM (active)

**Q.** Which results are given for `O=C(O)C(F)(F)C(F)(F)C(F)(F)C(F)(F)C(F)(F)C(F)(F)C(F)(F)C(F)(F)C(F)(F)C(F)F`?
**A.** AC50: 52.7 µM (active); outcome: inactive

**Q.** How did the outcome turn out when `C=C(C)C(=O)OCC(F)(F)C(F)(F)C(F)(F)F` was run?
**A.** inactive

**Q.** How did the outcome turn out when `FC(F)(F)C(F)(F)CNCC(F)(F)C(F)(F)F` was run?
**A.** inactive

**Q.** `COC(=O)CCC(F)(F)C(F)(F)C(F)(F)C(F)(F)F` was tested. Which outcome did it give?
**A.** inactive

**Q.** For `CC(C)(C)C(=O)CC(=O)C(F)(F)C(F)(F)C(F)(F)F`, which outcome is on record?
**A.** inactive

**Q.** With `O=C(O)C(F)(F)C(F)(F)C(F)(F)C(F)(F)C(F)(F)C(F)(F)C(F)(F)C(F)(F)Cl` as the compound, how does the AC50 read?
**A.** 48.5 µM (active) and 45.7 µM (active)

**Q.** How did the outcome turn out when `OCC(F)(F)C(F)(F)C(F)(F)C(F)(F)C(F)(F)C(F)F` was run?
**A.** inactive
